{
  "source": "PubChem BioAssay AID1508600",
  "about": "(Functional Genomics Laboratory (NCATS/FGL), 2020)",
  "note": "About 3,700 (7%) of roughly 53,000 sequences were called active.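 The calls were made as follows: active = gene knockdowns whose robust z-score for IL-1 alpha signal is at least 2 or at most -2, so actives lie on both sides; inactive = the rest.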 Many of the other results were omitted from the sample, so actives are more common in it than they were.",
  "data": [
    {"assay": "Components of the Cytosolic LPS Sensing Pathway: Gene Identification via Genome-wide siRNA Screen;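 also: robust z of the log signal after scaling to non-targeting control siRNA wells of the plate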", "settings": "RAW264.7 macrophages, IL-1a HTRF, actives lie on both sides, screened at 100 nM (by protocol), cells primed 5 h with Pam3CSK4 first", "summary_of_the_method": "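Read-out: IL-1a HTRF on supernatant, divided by plate negative-control median ×100, log-transformed and converted to robust z-score. Cells were RAW264.7 given 100 nM siRNA, Pam3CSK4-primed 5 hours, then LipidA-transfected 24 hour.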", "values": [
      {"sequence": "CCAACUGCACUGUCAAACUTT against Tbcc", "z-score": "-0.224 (inactive)"},
      {"sequence": "GCGUGAGCUUAAGAAGCAATT against Leng8", "z-score": "1.46 (inactive)"},
      {"sequence": "CCUUGGCAGGUAUAGUGUUTT against Klk9", "z-score": "-1.09 (inactive)"},
      {"sequence": "GGGUACGUUCAAGUGCUUCTT against Agtpbp1", "z-score": "1.74 (inactive)"},
      {"sequence": "GGAGCACAGGAAAAUAUAUTT against Mdm2", "z-score": "0.561 (inactive)"},
      {"sequence": "GGUUUUAUCAGAAUGUCAGTT against Atpaf2", "z-score": "0.464 (inactive)"},
      {"sequence": "GGCAUUAUGAGCAUCUCGGTT against Tnfrsf11a", "z-score": "-0.394 (inactive)"},
      {"sequence": "GGGCCUAUCUGAAAGUUUATT against Nrm", "z-score": "-0.262 (inactive)"},
      {"sequence": "GGUGGAGUUAACGAGAAACTT against Ccn1", "z-score": "0.69 (inactive)"},
      {"sequence": "GGAAGCUGUGGAGAAACUATT against Acox2", "z-score": "2.22 (active)"},
      {"sequence": "GCUACUGCCGGAAUUUGGUTT against Tiam1", "z-score": "0.497 (inactive)"},
      {"sequence": "GGCACACAGUUUUGUACAUTT against Nfat5", "z-score": "2.25 (active)"},
      {"sequence": "CCAUGGUACUAAUGUAAAUTT against Eef1e1", "z-score": "0.797 (inactive)"},
      {"sequence": "GGAGGAAAAGAGACAGCUCTT against Kank2", "z-score": "-2.41 (active)"},
      {"sequence": "GGUCCCUAGCACUAUUUUUTT against Hes6", "z-score": "1.04 (inactive)"},
      {"sequence": "GGAGCUGUCUCUACGAAACTT against Myoz3", "z-score": "1.27 (inactive)"},
      {"sequence": "GCGGUUUUGUGUCAGGGACTT against 4833408A19Rik", "z-score": "-0.682 (inactive)"},
      {"sequence": "CCACGUGUCUUAGAAUUAATT against Gas1", "z-score": "1.67 (inactive)"},
      {"sequence": "GCACUUCAGUUUACAAAACTT against Mier3", "z-score": "-0.891 (inactive)"},
      {"sequence": "GGUGUUGCUUAUCAUCGGCTT against Mrgprh", "z-score": "-2.03 (active)"},
      {"sequence": "CCAAUGCAAGUGCUACAGUTT against Zfp277", "z-score": "-2.64 (active)"},
      {"sequence": "CGACAACGACAUCAUGGAATT against Sfrp2", "z-score": "1.52 (inactive)"},
      {"sequence": "GGAACAUUUCUGGAUUGUUTT against Muc1", "z-score": "-0.503 (inactive)"},
      {"sequence": "GCAUGAAAAGGUAUUACUCTT against Exoc6", "z-score": "0.734 (inactive)"},
      {"sequence": "GGUAGUAGGAGGAAUGACGTT against Ccdc93", "z-score": "-0.353 (inactive)"},
      {"sequence": "GCGAAGGAAUUUAAGGACCTT against Tmod1", "z-score": "0.836 (inactive)"},
      {"sequence": "GGAACUAGUCUGGUGAACUTT against Apoa2", "z-score": "-1.35 (inactive)"},
      {"sequence": "GGUCUGUGGACUGAACUUATT against Bcl2l11", "z-score": "-2.6 (active)"},
      {"sequence": "GGGAAACAUCUUCCUAUCCTT against Serpina12", "z-score": "-0.958 (inactive)"},
      {"sequence": "GCAAUCAUUUCUUCAUCUATT against Olfr148", "z-score": "0.255 (inactive)"},
      {"sequence": "GGCCCAAACACGUGUAAAATT against Kdm5b", "z-score": "0.322 (inactive)"},
      {"sequence": "GCCCAUGUGUAAUACAUUUTT against Prps1", "z-score": "0.789 (inactive)"},
      {"sequence": "GGCUUCGCUCUGGUUUACUTT against Rap1b", "z-score": "0.323 (inactive)"},
      {"sequence": "CCUGUAAACCAGAUAAGCCTT against Defb1", "z-score": "-0.0772 (inactive)"},
      {"sequence": "GGGACUGUACCCAGUUUAATT against Ccl27a", "z-score": "1.62 (inactive)"},
      {"sequence": "GCUAAAAAUAAACAGUCGGTT against Pus10", "z-score": "-0.642 (inactive)"},
      {"sequence": "GCAGAGUCUGGAUCAACAUTT against Efcab14", "z-score": "-0.583 (inactive)"},
      {"sequence": "GGAGUCUUGGAAAAAAGGCTT against Rep15", "z-score": "-1.65 (inactive)"},
      {"sequence": "GGAGAUCCUUAAGCUGUUGTT against Aen", "z-score": "-2.37 (active)"},
      {"sequence": "GGACUGUGUGUGCAAAGGUTT against Mt3", "z-score": "-0.176 (inactive)"},
      {"sequence": "GGGAAAGACUGGAAAUCUUTT against Tmod3", "z-score": "0.515 (inactive)"},
      {"sequence": "GCAAGUGCGACUGUAUCUGTT against Gdpd2", "z-score": "-2.2 (active)"},
      {"sequence": "GGCAAUGUCUUCUCCAAUATT against Dedd", "z-score": "-0.652 (inactive)"},
      {"sequence": "GGGAUCAAAACAUACUGUGTT against Klra4", "z-score": "0.0891 (inactive)"},
      {"sequence": "GGUGUUAGGAAGUCACAUUTT against Tas2r109", "z-score": "-1.28 (inactive)"},
      {"sequence": "GGUCAUGCACACUCGAAAUTT against Mrpl54", "z-score": "0.831 (inactive)"},
      {"sequence": "GGCCAUAAAACAUAAGCUATT against Tmem17", "z-score": "0.163 (inactive)"},
      {"sequence": "GCAUGCCCGUAAUCAAGUGTT against Racgap1", "z-score": "0.104 (inactive)"},
      {"sequence": "GGUCAGAUUCCUGAAAUUATT against Vbp1", "z-score": "-0.807 (inactive)"},
      {"sequence": "GCCGAGAGAGCCAAUACAATT against Tbc1d16", "z-score": "0.248 (inactive)"},
      {"sequence": "GGAGCUGUGCGGUCUGUUATT against Mul1", "z-score": "-0.626 (inactive)"},
      {"sequence": "GGCACGUCUGGACAACAUCTT against Cd22", "z-score": "-0.707 (inactive)"},
      {"sequence": "CCUCUCAGUGGUUGAAAUGTT against Wdr5", "z-score": "-2.46 (active)"},
      {"sequence": "GGGCUGUGAUAUGCAACUCTT against Teddm2", "z-score": "-0.988 (inactive)"},
      {"sequence": "GGCAUACAAAGCCCUCUAUTT against Kcnrg", "z-score": "-0.457 (inactive)"},
      {"sequence": "GGUUGAAGGAGUGUUUUAUTT against Rtcb", "z-score": "2.09 (active)"},
      {"sequence": "GCGCUAGAAGGCCAGAUAUTT against Orm3", "z-score": "-0.155 (inactive)"},
      {"sequence": "GGGCAAUAAGAUGUACGUUTT against Eomes", "z-score": "3.24 (active)"},
      {"sequence": "GGACCUGUAUUCACACCUUTT against Wdr61", "z-score": "0.0931 (inactive)"},
      {"sequence": "CCAGACACAUAGGACAAAATT against Slco3a1", "z-score": "-0.00454 (inactive)"},
      {"sequence": "GGCAUAGCCACUAAAAAAATT against Muc2", "z-score": "-0.832 (inactive)"},
      {"sequence": "GGUAACAUGGCAGAUUUUATT against Aif1l", "z-score": "0.618 (inactive)"},
      {"sequence": "GGUCACUGUAAAAUGAACCTT against Odf2", "z-score": "1.48 (inactive)"},
      {"sequence": "GGAGAUUCAGAAGAUCCUCTT against Isoc2b", "z-score": "2.49 (active)"},
      {"sequence": "CCAUGGUCAUCCCGAUGUUTT against Olfr1454", "z-score": "0.171 (inactive)"},
      {"sequence": "CCCUGUGAAAGUGUCAUAUTT against Pigq", "z-score": "1.28 (inactive)"},
      {"sequence": "GGAAGUCUUAGAAGUAGCCTT against Diaph3", "z-score": "0.691 (inactive)"},
      {"sequence": "CCUCCUGUACGAACACGCATT against Sars2", "z-score": "-0.118 (inactive)"},
      {"sequence": "GGACAAUGAACUGAUUACCTT against Ap1s2", "z-score": "0.992 (inactive)"}
    ]}
  ]
}
